Rows were chosen to be rich in hits. Some 7.8% of all compounds tested hit in one or more screens of this group.
Marburg entry inh: blocks Marburg virus binding to or entry into cells. Marburg virus pseudotyped entry inhibition, cell reporter. Potency, µM (highest dose often 37.8 µM), for inactives: at the top dose activity change, negative = inhibition, hits mostly inhibitors. hit rate 1.8% among 300,000. AID 540276; calls by dose curve; tested in HEK293 cells; also: potency is read from the fitted curve at half-maximal effect
VACV Venus inh: vaccinia inhibition (Venus reporter); hit rate 0.46% among 330,000; Potency, µM (doses to about 36.5 µM), for inactives: at the highest dose activity change, negative = inhibition, actives largely listed as inhibitors; Vaccinia virus Venus reporter expression, fluorescence; calls by dose curve; tested in A549 cells; also: potency is read from the fitted curve at half-maximal effect; nearly all actives have a fitted effect of over 30% in size
HCMV antiviral: blocks human cytomegalovirus replication; hit rate 4.5% among 410,000; HFF cells, HCMV-luciferase reporter, 72 h; active compounds read low; activity change, negative = inhibition, % at 57.5 µM; in the data active = activity change below about -60%; inconclusive = no clear call, values can overlap the other calls; inactive = above about -39%
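After 16 h attachment at 37C, HFF cells received test compound and HCMV-luciferase (1 PFU/cell); reporter luminescence read 72 h later, data normalized against buffer-only and known inhibitor Salinomycin.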
HCV inh: inhibitors of hepatitis C virus infection. Huh7.5.1 HCVcc-Cre infection, luciferase reporter, 44 h. Potency, µM (doses to about 41.8 µM), without a hit: at the highest dose activity change, negative = inhibition, actives largely listed as inhibitors. hit rate 3.4% among 340,000. AID 651820; active = well fitted inhibition curve with a large enough effect; inconclusive = small, poorly fitted or top-dose-only effect, or another doubt; inactive = no such curve, though single readings can be large or run the other way; also: potency is read from the fitted curve at half-maximal effect
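Compounds are dispensed onto cells plated 4 h earlier at 1,000 per well, with HCVcc-Cre virus (about 0.5 moi) added next. Following 44 h of culture, luminescent signal is measured for 15 sec after 15 min with substrate at room temperature.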
Vaccinia mCherry: vaccinia inhibition (mCherry reporter); Vaccinia virus mCherry reporter infection, fluorescence; Potency, µM (doses to about 36.5 µM), for the others: at the highest dose activity change, negative = inhibition, usual class: inhibitors; hit rate 0.63% among 310,000; AID 720579; calls by dose curve; tested in A549 cells; also: potency is read from the fitted curve at half-maximal effect; nearly all actives have a fitted effect of over 35% in size
LASV entry inh: blocks Lassa virus binding to or entry into cells; Potency, µM (highest dose often 37.9 µM), for inactives: at the highest dose activity change, negative = inhibition, most hits filed as inhibitors; AID 540256; hit rate 1.2% among 300,000; Lassa virus pseudotype entry inhibition, cell reporter; calls by dose curve; tested in HEK293 cells; also: potency is read from the fitted curve at half-maximal effect; nearly all actives have a fitted effect of over 50% in size
Active calls of the source: *; i = inactive; ? = inconclusive; . = not tested or not shown; + = active, no number; ! = a repeat was not active; [ ] = dose if it differs, or a comment. % is scaled to controls: 0 for no effect and ±100 for the full control effect.

SMILES	Marburg entry inh	VACV Venus inh	HCMV antiviral	HCV inh	Vaccinia mCherry	LASV entry inh
CCC(Oc1ccccc1-c1nnc(-c2ccccc2)o1)C(=O)Nc1ccc(C(C)=O)cc1 (stereo not drawn)	.	-14%	15	.	-1%	?
C=C1SC(Nc2c(C)cc(C)cc2C)=NC12CCCCC2	3.5µM*	-24%	-89*	-65%	-18%	?
CC(C)(C)OC(=O)N(CCc1ccccc1)Cc1ccc(OCc2cccc(NC(=O)C3CCC3)c2)cc1	.	-19%	?	?	-10%	.
Cc1ccccc1NC(=O)c1ccc([N+](=O)[O-])o1	?	-20%	-13	?	-27%	-18%
COC1=CC(=O)[C@]2(C=C1OC)OC[C@@H]1Oc3c(ccc4c3C=CC(C)(C)O4)C(=O)[C@@H]12	.	-25%	-93*	-28%	?	.
CCOC(=O)N1CCN(Cc2nc3cc(NC(=O)CC(C)C)ccc3n2C(C)C)CC1	?	-28%	-95*	.	?	-25%[46.1 µM]
CC(=O)c1ccc(N2CCN(c3ccc(NC(=O)c4cccs4)cc3C(=O)O)CC2)cc1	.	14%	11	.	-3%	-4%[46.1 µM]
CC(=O)N(C)c1ccc(NC(=S)Nc2cccc3ccccc23)cc1	?	-3%	-71*	-3%	i	-1%
O=[N+]([O-])c1ccc2c(c1)/C(=N\O)c1ccccc1-2	?	-14%	-85*	?	-10%	-3%
CC[n+]1ccccc1/C=C/c1ccc(N(C)C)cc1	.	.	-86*	4.5µM*	.	.
COc1cc(F)ccc1-c1csc(C(NC(C)=O)c2ccccc2)n1 (stereo not drawn)	.	-21%	38	.	i	.
Cc1ccccc1-c1cc(-c2ccccc2O)n[nH]1	0%	-25%	155	7.1µM*	-8%	-26%
COc1cc(C)c(Cl)cc1S(=O)(=O)NCCc1c(C)[nH]c2ccccc12	-18%[46.1 µM]	-6%	8	.	-27%	-12%[46.1 µM]
CCOC(=O)C1=C(C)NC2=C(C(=O)CC(c3ccc(OC)c(OC)c3)C2)C1c1ccc(C)o1 (stereo not drawn)	?	-6%	-32	13µM*	-3%	-10%
O=c1c2oc3ccccc3c2ncn1Cc1ccc(Br)cc1	.	-2%	14	.	0%	0%[46.1 µM]
Cn1c(=O)c(=O)n(C)c2cc(S(=O)(=O)N3CCN(c4ccccc4)CC3)ccc21	2%[46.1 µM]	-24%	-36	.	-25%	14%[46.1 µM]
CCN(CC)c1ccc(C(=O)N2CCC(c3ccncc3)CC2)cc1	.	-19%	-34	.	-10%	?
Cc1cc(N2CCN(c3cccc(C)c3C)CC2)n2cnnc2n1	?	-25%	-18	.	-21%	-29%[46.1 µM]
CCOc1ccccc1NC(=O)CSc1ncc2c(n1)-c1ccccc1N(CC)S2(=O)=O	.	1%	-20	.	-4%	-25%[46.1 µM]
CNC(=O)c1cc(S(=O)(=O)NCc2ccncc2)ccc1OC	.	.	?	-2%	.	.
CC(C)C[C@@H](CN1CCC[C@H]1CN1C(=O)C(=O)NC[C@@H]1Cc1ccccc1)N1C[C@H](Cc2ccccc2)N(CC2CCCCCC2)C(=O)C1=O	.	?	-27	.	?	.
CC1CCN(C(=O)Cn2cc(SCC(=O)Nc3ccccc3C(F)(F)F)c3ccccc32)CC1	.	-7%	-64*	.	6%	-16%[46.1 µM]
CCCCn1c(SCC(=O)N(C)C2CCS(=O)(=O)C2)nc2cc(S(N)(=O)=O)ccc21 (stereo not drawn)	.	.	-61*	8%	.	.
CCOC(=O)N1CCN(C(=O)COc2cccc3c2CCN(CC)C3=O)CC1	5%	-15%	-8	-7%	i	-3%
Cn1cc(CN(C(=O)Nc2ccccc2)C2CCCCC2)c2ccccc21	-3%[46.1 µM]	-20%	-105*	.	?	?
SMILES	Marburg entry inh	VACV Venus inh	HCMV antiviral	HCV inh	Vaccinia mCherry	LASV entry inh
O=C(COc1cccnc1[N+](=O)[O-])N1CCC(Cc2ccccc2)CC1	?	0%	-76*	1%	i	-4%[46.1 µM]
Cc1cc(C(=O)Nc2cccnc2)no1	24%	-9%	-1	-5%	i	-4%
CC1=C(c2ccc(C)c(C)c2)S(=O)(=O)N=C1N1CCC(C(=O)NCc2ccc(N(C)C)cc2)CC1	.	-6%	2	.	-8%	-23%[46.1 µM]
CON1C(=O)C(=O)N(OC)C2CCCCCC21 (stereo not drawn)	-11%	-1%	71	6%	i	13%
NC(=O)COC(=O)c1ccccc1OCC(=O)Nc1ccc(Br)cc1	.	-11%	.	.	-12%	.
O=c1c2cnn(-c3ccccc3)c2nc(-c2ccco2)n1-c1ccccc1	?	.	-71*	13µM*	.	?
O=C(NCc1ccccn1)c1ccccc1OCc1ccccc1Cl	.	-9%	-66*	.	-16%	.
O=C(c1cc(C(=O)NCc2ccccc2)c(=O)n(Cc2ccccc2)c1)c1cc(Cl)ccc1O	?	?	-2	?	-21%	?
c1ccc2c(c1)nnn2Cn1nnc2ccccc21	.	2%	-63*	.	i	.
C/C(=N\NC(=O)COc1ccc(C)cc1Br)c1cc([N+](=O)[O-])cs1	?	?	-81*	8.9µM*	?	?
Cc1ccccc1-n1c(SCC(=O)Nc2ccccc2Cl)nc2n[nH]c(C)c2c1=N	.	.	-22	?	.	.
CCOC(=O)Nc1ccc2c(C)cc(=O)oc2c1	7%	.	164	-5%	.	?
CCOC(=O)CCN1C(=O)[C@H]2[C@H]3[C@H](O)[C@H](O)C/C(=N\OCC(C)C)[C@@H]3CC[C@H]2C1=O	-11%[14.2 µM]	.	.	.	.	.
COc1ccc2[nH]c(-c3ccc(C)cc3)cc(=O)c2c1	?	?	.	-8%	-3%	4.1µM*
c1ccc(-c2csc(Nc3cccnc3)n2)nc1	6%	.	54	10µM*	.	24%
CCn1c2ccccc2c2cc(NC(=O)COC(=O)c3ccccc3F)ccc21	2%	?	-20	?	10µM*	11%
